In all, about 39,000 compounds went through this assay and about 1,500 (3.8%) were called active. For the sample, actives were picked, then their nearest neighbours and some compounds at random.
system: HSkMC (human skeletal muscle cells); assay: cytotoxicity call (relative viability < 0.9); details: 10 µM

Q: Which cytotoxicity call does the source give for `COc1cccc2c1C(=O)c1c(O)c3c(c(O)c1C2=O)C[C@](O)(C(=O)CO)C[C@H]3O[C@H]1C[C@@H](N)[C@@H](O)[C@@H](C)O1` here?
A: active

Q: Which cytotoxicity call does the source give for `COc1ccc(CN(C)C[C@@H]2OCCCC[C@@H](C)Oc3ccc(NS(=O)(=O)c4ccc(F)cc4)cc3C(=O)N([C@H](C)CO)C[C@@H]2C)cc1` here?
A: inactive

Q: `C[C@@H]1CN([C@H](C)CO)S(=O)(=O)c2ccc(-c3ccccc3F)cc2O[C@H]1CN(C)Cc1cncnc1` was tested. Which cytotoxicity call did it give?
A: inactive

Q: Which cytotoxicity call does the source give for `C[C@H]1CN([C@@H](C)CO)C(=O)c2cccc(NC(=O)Nc3ccc(F)cc3)c2O[C@H]1CN(C)Cc1ccc(-c2ccccc2)cc1` here?
A: inactive

Q: Which cytotoxicity call does the source give for `C[C@H]1CN([C@@H](C)CO)S(=O)(=O)c2ccc(C#Cc3cccc(F)c3)cc2O[C@@H]1CN(C)S(=O)(=O)c1cn(C)cn1` here?
A: inactive

Q: With `C[C@@H]1CN([C@H](C)CO)C(=O)c2cccc(NC(=O)Nc3ccc(F)cc3)c2O[C@@H]1CN(C)CC1CCCCC1` as the compound, how does the cytotoxicity call read?
A: inactive

Q: How did the cytotoxicity call turn out when `COc1cccc(S(=O)(=O)Nc2ccc3c(c2)[C@H]2C[C@@H](CC(=O)NCCc4ccccc4)O[C@@H](CO)[C@H]2O3)c1` was run?
A: inactive

Q: Which cytotoxicity call does the source give for `C=CC[C@@H](CC(=O)N(CCO)Cc1ccccc1)C(=O)N[C@@H](COC(=O)[C@@H](CC=C)Cc1ccc(F)cc1)Cc1c[nH]c2ccccc12` here?
A: active

Q: How did the cytotoxicity call turn out when `C[C@H](CO)N1C[C@H](C)[C@@H](CN(C)C(=O)Nc2ccc(C(F)(F)F)cc2)Oc2ccc(NC(=O)Nc3ccc(F)cc3)cc2C1=O` was run?
A: inactive

Q: How did the cytotoxicity call turn out when `CCOCCCNc1nc2c([nH]1)c(=O)n(C)c(=O)n2C` was run?
A: inactive

Q: `CCCCCCc1nc(CCCc2cc3c(c(CCCCCC)n2)[Si](C(C)C)(C(C)C)O[C@H]3c2ccccc2)cc2c1[Si](C(C)C)(C(C)C)O[C@H]2c1ccccc1` was tested. Which cytotoxicity call did it give?
A: inactive

Q: `COc1ccc(S(=O)(=O)Nc2ccc3c(c2)C(=O)N([C@H](C)CO)C[C@H](C)[C@@H](CN(C)Cc2ccc(C(F)(F)F)cc2)OCCCC[C@H](C)O3)cc1` was tested. Which cytotoxicity call did it give?
A: inactive

Q: For `C[C@@H]1CCCCO[C@@H](CN(C)Cc2ccc(C(F)(F)F)cc2)[C@@H](C)CN([C@@H](C)CO)C(=O)c2cc(NC(=O)Cc3ccccc3)ccc2O1`, which cytotoxicity call is on record?
A: inactive

Q: How did the cytotoxicity call turn out when `C[C@@H]1CN([C@@H](C)CO)C(=O)c2cc(NC(=O)Nc3ccc(C(F)(F)F)cc3)ccc2O[C@@H](C)CCCCO[C@@H]1CN(C)S(=O)(=O)c1cn(C)cn1` was run?
A: inactive

Q: How did the cytotoxicity call turn out when `C[C@@H]1CN([C@@H](C)CO)C(=O)CCCn2nncc2CO[C@H]1CN(C)C(=O)c1cc(-c2ccccc2)on1` was run?
A: inactive

Q: How did the cytotoxicity call turn out when `C[C@H](CO)N1C[C@H](C)[C@H](CN(C)S(=O)(=O)c2cn(C)cn2)Oc2c(NC(=O)Nc3ccc4c(c3)OCO4)cccc2C1=O` was run?
A: inactive

Q: How did the cytotoxicity call turn out when `C[C@H](CO)N1C[C@H](C)[C@@H](CN(C)Cc2ccc(Cl)c(Cl)c2)Oc2c(NC(=O)Nc3ccc4c(c3)OCO4)cccc2C1=O` was run?
A: active

Q: With `C[C@@H]1CN([C@H](C)CO)C(=O)c2cc(NC(=O)CCN3CCOCC3)ccc2O[C@H]1CN(C)S(=O)(=O)c1ccccc1` as the compound, how does the cytotoxicity call read?
A: inactive

Q: For `O=C(C[C@@H]1C[C@H]2c3cc(NC(=O)NC4CCCC4)ccc3O[C@H]2[C@H](CO)O1)NCc1ccc2c(c1)OCO2`, which cytotoxicity call is on record?
A: inactive

Q: Which cytotoxicity call does the source give for `COc1cc(C2c3cc4c(cc3C(OC3OC5COC(C)OC5C(O)C3O)C3COC(=O)C23)OCO4)cc(OC)c1O` (stereo not given) here?
A: inactive

Q: Which cytotoxicity call does the source give for `O=c1[nH]c2ccc(F)cc2[nH]1` here?
A: inactive

Q: `COCC(=O)N(C)C[C@@H]1Oc2cc(C#Cc3ccccc3)ccc2S(=O)(=O)N([C@H](C)CO)C[C@H]1C` was tested. Which cytotoxicity call did it give?
A: inactive

Q: With `Cc1ccc2sc(C(=O)O)cc2c1` as the compound, how does the cytotoxicity call read?
A: inactive

Q: `C[C@H]1CN([C@@H](C)CO)C(=O)Cc2cc(NC(=O)Nc3ccc(C(F)(F)F)cc3)ccc2O[C@@H]1CN(C)Cc1ccc(Oc2ccccc2)cc1` was tested. Which cytotoxicity call did it give?
A: active

Q: For `O=C(O)C[C@@H]1CC[C@H]2[C@@H](COC[C@H](O)CN2S(=O)(=O)c2ccc(F)cc2)O1`, which cytotoxicity call is on record?
A: inactive

Q: `C[C@H]1CCCCO[C@H](CN(C)S(=O)(=O)c2cccs2)[C@@H](C)CN([C@@H](C)CO)C(=O)c2cc(NC(=O)Nc3cccc4ccccc34)ccc2O1` was tested. Which cytotoxicity call did it give?
A: inactive

Q: With `C[C@H](CO)N1C[C@H](C)[C@H](CN(C)Cc2ccc(-c3ccccc3)cc2)OCc2ccccc2-c2c(n(C)c3ccccc23)C1=O` as the compound, how does the cytotoxicity call read?
A: active

Q: For `C[C@@H]1CCCCO[C@@H](CN(C)C(=O)Cc2ccccc2)[C@@H](C)CN([C@H](C)CO)C(=O)c2cc(NC(=O)c3ccccc3)ccc2O1`, which cytotoxicity call is on record?
A: inactive

Q: `COc1ccc(S(=O)(=O)Nc2ccc3c(c2)CC(=O)N([C@H](C)CO)C[C@H](C)[C@@H](CN(C)Cc2ccc(Oc4ccccc4)cc2)O3)cc1` was tested. Which cytotoxicity call did it give?
A: inactive

Q: Which cytotoxicity call does the source give for `CS(=O)(=O)N1CCc2c(-c3cnc(N)nc3)nc(N3CCOCC3)nc21` here?
A: active

Q: How did the cytotoxicity call turn out when `Cc1noc(C)c1S(=O)(=O)Nc1ccc2c(c1)C(=O)N([C@@H](C)CO)C[C@@H](C)[C@H](CN(C)C(=O)Nc1ccc(C(F)(F)F)cc1)OCCCC[C@H](C)O2` was run?
A: inactive

Q: How did the cytotoxicity call turn out when `N=C(N)N/N=C1\CCc2c(C(=N)N)cccc21` was run?
A: active

Q: For `Cc1noc(C)c1NC(=O)Nc1ccc2c(c1)C(=O)N([C@H](C)CO)C[C@@H](C)[C@@H](CN(C)Cc1ccc3c(c1)OCO3)OCCCC[C@@H](C)O2`, which cytotoxicity call is on record?
A: inactive

Q: `C[C@@H]1CCCCO[C@@H](CN(C)Cc2ccc(C(=O)O)cc2)[C@@H](C)CN([C@@H](C)CO)C(=O)c2cc(NC(=O)Nc3ccc(C(F)(F)F)cc3)ccc2O1` was tested. Which cytotoxicity call did it give?
A: inactive

Q: How did the cytotoxicity call turn out when `C[C@@H]1CN([C@@H](C)CO)S(=O)(=O)c2ccc(C#CCN(C)C)cc2O[C@@H]1CN(C)Cc1ccncc1` was run?
A: inactive

Q: With `C[C@@H]1CCCCO[C@H](CN(C)Cc2ccc3c(c2)OCO3)[C@@H](C)CN([C@H](C)CO)C(=O)c2cc(NC(=O)Nc3ccc(C(F)(F)F)cc3)ccc2O1` as the compound, how does the cytotoxicity call read?
A: active

Q: How did the cytotoxicity call turn out when `COc1ccc(CN(C)C[C@@H]2Oc3c(NC(=O)c4ccc(-c5nccs5)cc4)cccc3C(=O)N([C@H](C)CO)C[C@H]2C)cc1` was run?
A: active

Q: How did the cytotoxicity call turn out when `COc1ccc(NC(=O)Nc2ccc3c(c2)C(=O)N([C@@H](C)CO)C[C@@H](C)[C@@H](CN(C)Cc2ccc(C(=O)Nc4ccccc4N)cc2)O3)cc1` was run?
A: inactive

Q: With `CCN1CCN(c2ccc(Nc3cc(N(C)C(=O)Nc4c(Cl)c(OC)cc(OC)c4Cl)ncn3)cc2)CC1` as the compound, how does the cytotoxicity call read?
A: active

Q: Which cytotoxicity call does the source give for `CS(=O)(=O)N1C[C@H]2COC[C@@]2(C(=O)NCc2ccccn2)C1` here?
A: inactive

Reference: the antibiotic and cytotoxicity screens of Wong et al. (2023)
